Consider 94 compounds from PubChem BioAssay AID602248 (The Scripps Research Institute Molecular Screening Center, 2012).

Out of some 360,000 compounds screened, about 1,700 (0.47%) were called active. The sample as a whole holds a higher share of actives than the screen did. A number with no mark means an inactive call. Cut-off read from the data, not from the text of the source: active = activation above about 15%; inactive = the rest.

This experiment in a line: counter-screen for M1 agonists: effect in parental CHO-K1 cells (AID 602248).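 Note: untransfected CHO-K1 host cells lacking M1 receptor as counterscreen.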 The conditions noted are these: Fluo-8 calcium fluorescence, at 3 µM, active compounds read high, scaled to maximal ATP response, vehicle zero. In general terms: The purpose of a counterscreen is to sort out artefacts and off-target activity.
Take `C1CC1Cc1noc(CN2CCN(CC3CC3)CC2)n1`: the activation was 1.05%.
With `Cc1ccc(S(=O)(=O)N(C)c2ccc(OCC(=O)NC3=NCCS3)cc2)cc1` the figure was 22.6% (active).
With `CC(C)(C)C(=O)NNC(=O)c1ccc(Oc2cc(Cl)cc(Cl)c2)o1` the figure was 0.25%; with `CCCCCCCCCCCCN1C(=O)CSC1c1cccnc1` (centres undefined), 1.63%.
Next, `CCOC(=O)C1CCN(Cc2ccc(-c3ccccc3)cc2)CC1`: 2.64%.
`COC(=O)COc1ccc2c(=O)c(Oc3ccccc3Br)coc2c1`: the activation is 0.1%.
Next, `COc1cccc(CNn2cn[nH]c2=S)c1OCc1ccccc1`: 1.05%.
Next, `Oc1ccc2ccc3cccc[n+]3c2c1`: 25.3% (active).
As to `COC(=O)c1c(C)c(C)nc(N)c1C#N`, the activation was 0.12%.
With `Cc1ccc(C)c(CN2CCC(CNC(=O)Nc3ccc(C)c(F)c3)CC2)c1` the figure was 2.18%; with `COc1cc(OC)c(N2CC(C(=O)Nc3cc(Cl)ccc3N3CCOCC3)CC2=O)cc1Cl` (centres undefined), 4.62%.
With `O=C(NCc1cn2ccsc2n1)Nc1cccc(Cl)c1` the figure was 0.23%; with `N=c1n(Cc2ccc(Cl)cc2)c2ccccc2n1CC(O)c1ccco1` (centres undefined), 1.71%; with `Cc1cc2nc3c(=O)n(Cc4ccccc4)c(=O)[nH]c3nc2cc1N`, 47.3% (active).
Next, `Cc1ccc(-c2nn(-c3ccccc3)cc2C(=O)NCCCN2CCCC2=O)cc1`: 0.65%; `CNC[C@H]1OCc2cnnn2CCCC(=O)N([C@H](C)CO)C[C@@H]1C`: 0.47%.
`Cc1c(Cl)c([N+](=O)[O-])nn1Cc1ccc(C(=O)N/N=C\c2cc(Cl)ccc2O)o1`: the activation is 19.9% (active).
For the compound `Cc1ccc(S(=O)(=O)N(Cc2cc3ccccc3[nH]c2=O)CC2CCCO2)cc1` (centres undefined), the activation was 5.14%.
Take `COc1ccc(OC)c(S(=O)(=O)Nc2ccccc2F)c1`: the activation was 0.21%.
Next, `CC(OC(=O)CN1C(=O)C2CCCCC2C1=O)C(=O)Nc1ncc(Cl)cc1Cl` (centres undefined): 0.87%; `CCCC(C)C(=O)Nc1ccc(NC(C)=O)cc1` (centres undefined): -0.01%.
With `NC(=O)C1=C[C@H](c2csc3ccccc23)C[C@H](OCc2ccc(CO)cc2)O1` the figure was 15.6% (active); with `COc1cc(NC(=O)NCC2CCN(Cc3ccc(C)cc3)CC2)cc(OC)c1OC`, 1.36%; with `CC(C(=O)N1CCc2ccccc21)N(C)CC(=O)Nc1ccc(F)cc1` (centres undefined), 1.77%.
With `O=C(O)c1cc(Cl)c(Cl)cc1C(=O)Nc1cccc2ncccc12` the figure was 20.9% (active).
In the case of `Cc1ccc(C)c(S(=O)(=O)N2CCN(c3ncnc4sccc34)CC2)c1`, the activation is 15.9% (active).
As for `CC12CN3CC(C)(CN(C1)C3c1ccc(Cl)cc1Cl)C2=O` (centres undefined), the activation is -0.45%.
Next, `O=C(c1c(Cl)cccc1Cl)N1CCN(c2cccc3[nH]ccc23)CC1`: 2.17%; `CC12CCC(=O)N1C(C(=O)Nc1ccc(F)c(F)c1F)CS2` (centres undefined): 1.59%.
Next, `NC(=O)c1ccsc1NC(=O)COC(=O)COc1ccc(C=O)cc1`: 16.2% (active).
With `CC(C)(C)S(=O)(=O)N1Cc2cc(CO)cc(CCO)c2[C@H]1CCO` the figure was 0.36%.
For `CN1C(C)(C)CC(NC(=O)CCC(=O)NC2CC(C)(C)N(C)C(C)(C)C2)CC1(C)C`, the activation was 0.35%.
Next, `COc1ccc(OCC(=O)OCC(=O)Nc2ccc(S(=O)(=O)N3CCCCC3)cc2)cc1`: 0.75%.
As to `COc1ccc(CN2C(=O)C(CC(=O)NC3CCCCC3)CC(C(=O)N3CCOCC3)=C2C)cc1` (centres undefined), the activation was 0.65%.
With `Cc1ccc2oc(=O)ccc2c1` the figure was 0.97%; with `CC1(c2ccc(Cl)cc2)NC(=O)N(CC(=O)c2ccc3c(c2)OCO3)C1=O` (centres undefined), 16.4% (active); with `CN(C)c1ccc(/C=N/NC(=O)c2ccc(Cn3cc(Br)cn3)o2)cc1`, 0.99%.
Next, `CC(C)(O)C#Cc1ccc(CNC[C@H]2O[C@@H](n3cnc4c(=O)[nH]c(N)nc43)[C@H](O)[C@@H]2O)s1`: 0.21%.
With `CCOC(=O)C1CCN(CCC(=O)Nc2cccc(C)c2)CC1` the figure was 6.98%; with `Cn1c2c(c(=O)n(C)c1=O)C(c1cccc([N+](=O)[O-])c1)Nc1ccccc1O2` (centres undefined), 0.17%.
Consider `O=C(CCCN1CCc2[nH]c3ccc(F)cc3c2C1)c1ccc(F)cc1`, for which the activation is 24% (active).
Regarding `COC(=O)[C@@H]1C[C@@]2(O)[C@H](O)[C@H](O)[C@H](O)C[C@H]2N1Cc1ccc(C)s1`, the activation was 0.11%.
Next, `O=C(NNC(=S)NC(=O)c1cn(-c2ccccc2)nc1-c1ccccc1)c1ccncc1`: 29.6% (active); `Cn1c(N)cc(=O)n(C)c1=S`: -0.09%; `COc1ccc(C(=O)CSc2nnnn2C)c(OC)c1`: -0.15%.
With `COc1ccc(CCNC(=O)CSc2nnc3ccc(-c4ccncc4)nn23)cc1` the figure was 0.28%; with `O=C(/C=C/c1c(F)cccc1Cl)Nc1nn[nH]n1`, 22% (active).
With `O=C(/C=C/c1c(Cl)cccc1Cl)NCc1ccccc1` the figure was 0.05%; with `CC(=O)c1c(C)[nH]c(C(=O)COC(=O)CCOc2ccc(C)cc2)c1C`, 7.01%.
Turning to `Nc1cc(=O)n(Cc2ccccc2)c(=O)n1Cc1ccccc1`, the activation is 0.11%.
As for `CCSc1nc2sc3c(c2c(=O)[nH]1)CC(C)(C)OC3`, the activation was 0.45%.
`COc1cc(NC(=O)c2ccc(CNc3c(N4CCCC4)c(=O)c3=O)cc2)cc(OC)c1OC`: the activation is 0.42%.
With `CCOC(=O)COc1ccc(Cl)cc1C1NC(=O)NC(C)=C1C(C)=O` (centres undefined) the figure was 0.08%.
For `COCCNc1ncnc2c1nc1n2CCCC1`, the activation was 0.47%.
With `CN(C)c1ccc(/C=C2\NC(=S)N(Cc3ccccc3)C2=O)cc1` the figure was 27.4% (active).
Take `CCOC(=O)C1CCN(Cc2nnc(-c3cccc(Br)c3)o2)CC1`: the activation was 16.3% (active).
Next, `CC(C)CNC(=S)NNC(=O)c1ccccc1OC(F)F`: 0.18%; `O=C(CCN1C(=O)c2ccccc2C1=O)NCCCn1ccnc1`: 0.76%; `COc1cccc(CNc2nc(NCc3ccccc3OC)nc3ccsc23)c1`: 8.82%.
Next, `CCC1(C)Cc2c(sc3nc(SC)[nH]c(=O)c23)CO1` (centres undefined): 18.7% (active); `O=C(OCCN=C1NS(=O)(=O)c2ccccc21)c1cccc([N+](=O)[O-])c1`: 1.57%.
Next, `Cc1ccc(C)c(S(=O)(=O)N2CCN(CC(=O)Nc3ccc([N+](=O)[O-])cc3)CC2)c1`: 6.2%.
For `O=C(NCCCN1CCCC1=O)c1cccc(S(=O)(=O)NCc2ccccc2)c1`, the activation is 0.5%.
With `CN(C(=O)CC1C(=O)NCCN1Cc1ccc2ccccc2c1)C1CCOCC1` (centres undefined) the figure was 0.91%; with `CCOC(=O)N(Cc1ccccc1)C1CC1`, 0.45%.
With `COc1ccc(N(CCC#N)S(=O)(=O)c2ccc(Cl)cc2)cc1` the figure was 1.81%; with `CN1CCN(C(=O)c2cnn(-c3ccccc3)c2NC(=O)c2ccc([N+](=O)[O-])cc2)CC1`, 0.79%.
With `COc1cncc(-c2cnc3sc(NCCc4ccccn4)nn23)c1` the figure was 0.67%; with `CCC(C(=O)Nc1ncccn1)(C(F)(F)F)C(F)(F)F`, 0.01%.
Take `Cc1ccc(OCc2cc(C(=O)N(C)CCn3ccnc3C)no2)cc1C`: the activation was 3.36%.
With `CCSCc1nc(N)nc(NCCc2ccccc2)n1`, the activation was 15.5% (active).
With `Cc1scc(C(=O)NNC(=S)NCc2ccccc2)c1C` the figure was 1.16%; with `C=CCNC(=O)/C=C/c1ccc(C(C)C)cc1`, -0.17%; with `Cn1nnc(NC(=S)NC(=O)c2ccccc2)n1`, 0.43%.
With `CCOc1ccc(C(=O)NC2CCN(S(=O)(=O)CC)CC2)cc1` the figure was 0.96%; with `O=C(/C=C(O)/C=C/c1ccc(O)cc1)/C=C/c1ccc(O)cc1`, 46.7% (active); with `COc1ccc(NC2CCCN(C(=O)c3ccncc3)C2)cc1` (centres undefined), 0.4%.
With `CN(C)c1ccc(CSc2ccccc2)cc1` the figure was -0.35%.
With `O=C(NCc1ccc2c(c1)OCO2)C(=O)NCC1OCCN1S(=O)(=O)c1ccc(F)cc1` (centres undefined), the activation was 1.05%.
Next, `CCc1ccccc1NC(=O)Cc1cn(C)c2ccccc12`: 8.41%; `O=C1NC[C@H](CCCCN2C[C@H](Cc3ccc(O)cc3)N(CCc3ccccc3)C(=O)C2=O)N(CCc2ccccc2)C1=O`: 0.62%; `O=C(Nc1ncc([N+](=O)[O-])s1)C1COc2ccccc2O1` (centres undefined): 15.9% (active).
As to `COc1ccc(C)cc1NC(=O)C(OC(=O)c1cccc(S(=O)(=O)N(C)c2ccccc2)c1)c1ccccc1` (centres undefined), the activation was -0.35%.
With `CCn1c(CNC(=O)c2cc(OC)c(OC)c(OC)c2)cc2cc(C)ccc21` the figure was 20.6% (active); with `CCOC(=O)N1CCN(C(=O)c2ccc3c(c2)N(Cc2ccc(C)cc2)CCS3)CC1`, 1.01%.
With `Cn1nnnc1SCC(=O)NNC(=O)c1ccc(Br)cc1` the figure was -0.47%; with `Cc1cc(OCC(=O)NC2CCN(C)CC2)ccc1[N+](=O)[O-]`, 23.7% (active); with `CN(C)CCCCCN(C)Cc1cc2ccccc2o1`, 0%.
`CC(=O)N1CCN(c2ccc(NCc3ccc(C(C)C)cc3)cc2)CC1`: the activation is -0.13%.
As for `O=C(O)CCCC(=O)Nc1ccc(Oc2cccc(C(F)(F)F)c2)nc1`, the activation was 0.38%.
Next, `Cc1cc2oc(=O)cc(CN3CCN(S(=O)(=O)c4cccs4)CC3)c2cc1C(C)C`: 1.53%.
With `CCc1cc2c(N3CCN(c4nnc(CC)s4)CC3)ncnc2s1` the figure was 3.43%; with `Nc1nc(CSc2nnnn2-c2ccccc2)nc(Nc2ccccc2)n1`, 1.93%; with `N#C/C(=C/c1ccc(N2CCCCC2)o1)C(=O)NCCc1c[nH]c2ccccc12`, 24.1% (active).
